The source of these data is PubChem BioAssay (NCI).

Holding throughout (test): NCI-60 one-dose screen, 48 h (100 = growth as untreated, 0 = no growth, -100 = all killed)
What all share (conditions): 10 µM unless noted

The test system of test [1] is SR leukemia.
The test system of test [2] is RPMI-8226 leukemia.
The test system of test [3] is OVCAR-8 ovarian.
In test [4] the test system is OVCAR-5 ovarian.
For test [5], the system named is OVCAR-4 ovarian.
In test [6] the test system is SK-OV-3 ovarian.
Test [7] has as its system IGROV1 ovarian.
In test [8] the test system is OVCAR-3 ovarian.
In test [9] the test system is HS 578T breast.
In test [10] the test system is NCI/ADR-RES ovarian.

This is part of a sample that, as a whole, favours compounds with a hit. Of some 83,000 tested, about 20% had one in any assay.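 Activity criterion: percent growth below 10, measured after cells in 96-well plates were exposed to a single compound concentration for 48 hours.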 A number with no mark means an inactive call. The source made the active and inactive calls.

With `COC(=O)c1ccc2[nH]c(O)c(C(=Nc3ccc(N(C)C(=O)CN4CCN(C)CC4)cc3)c3ccc(OC)cc3)c2c1`, the growth was -14.8% (active) in [1]; 7.14% (active) in [2]; 25.6% in [3]; 38.4% in [4]; 38.7% in test [5]; 2.38% (active) in [6]. Also, the growth in test [7] was 6.44% (active); in [8], 30.4%; in [9] it was 11.9%; in test [10], 101%.

With `Nc1ccc(N=Nc2ccccc2)c2cc(S(=O)(=O)O)ccc12`, the growth in [1] was 95.8%; in test [2], 103%; in [3] it was 96.5%; in [4], 107%; in [5], 107%; in [6], 97.8%. For the same compound, the growth is 108% in test [7], 108% in test [8], 104% in test [9] and 101% in test [10].

As to `CCCCCSc1ccc2nc(NC(=O)OCCC)sc2c1`, the growth in [1] is 34.2%; in test [2], 29.6%; in [3], 65.8%; in [4] it was 86.3%; in [5] it was 35.1%; in test [6], 41.9%. The growth was 55.4% in test [7], 13.3% in [8], 23.9% in test [9] and 22.7% in test [10].

Regarding `CCOC(=O)NNc1[nH]c(-c2ccc(OC)cc2)cc1C#N`, the growth in test [1] was -2.04% (active); in test [2], 91.2%; in test [3], 99.5%; in test [4] it was 87.7%; in test [5], 153%; in test [6], 111%. Moreover, the growth in test [7] was 57.5%; in [8] it was 107%; in test [9] it was 96.3%; in test [10] it was 88.9%.

`COC(=O)/C=C1/CCCCC1(C)C(=O)OC` (stereo not given): the growth is 92.8% in [1]; 101% in test [2]; 98.4% in test [3]; 118% in [4]; 103% in test [5]; 110% in test [6]. The growth in [7] was 107%; in test [8] it was 118%; in test [9], 105%; in test [10], 111%.

Turning to `O=C(Nc1ccc(-n2cc(-c3ccncc3)c(-c3ccc(Cl)c(O)c3)n2)cc1)c1cc(C(F)(F)F)cc(C(F)(F)F)c1`, the growth in test [1] was 23.9%; in test [2] it was 27.6%; in [3], 65.4%; in test [4], 84.5%; in test [5], 70%; in test [6], 72.4%. Further, the growth was 70.5% in [7], 53.2% in test [8], -4.23% (active) in [9] and 72.9% in test [10].

Regarding `O=C(NCCO)C(F)(F)F`, the growth was 98.7% in test [1]; 109% in test [2]; 103% in test [3]; 96.6% in test [4]; 118% in test [5]; 100% in test [6]. Also, the growth in test [7] is 106%; in test [8], 101%; in test [9], 106%; in test [10], 106%.

Regarding `NNC(=O)CNc1ccc2ccccc2c1`, the growth is 55% in test [1]; 113% in test [2]; 108% in [3]; 195% in test [4]; 108% in test [5]; 106% in test [6]. The growth in [7] is -27.9% (active); in test [8], 114%; in test [9], 93.3%; in [10], 113%.

On to `c1cc[c]([Bi]([c]2ccccc2)[c]2ccccc2)cc1`, for which the growth in test [1] is 102%; in [2], 91%; in [3] it was 101%; in [4] it was 99.3%; in [5] it was 89.3%; in test [6] it was 111%. For the same compound, the growth was 107% in test [7], 105% in test [8], 100% in test [9] and 98% in [10].

In the case of `CCCCCCCCCCCCCCCC[n+]1cccc(C#N)c1`, the growth in [1] was -8.5% (active); in test [2] it was 45.1%; in test [3], 51.6%; in [4] it was 79.7%; in test [5] it was 56.6%; in [6], 100%. The growth in test [7] is 69.2%; in test [8], 35.5%; in test [9] it was 96.6%; in test [10] it was 96.3%.

In the case of `CCC(C)C1NC(=O)C(CCCCN)NC(=O)C(CCCCN)NC(=O)C(CC(C)C)NC(=O)C(CCCCN)NC(=O)C(C(C)CC)NC(=O)C(C(C)C)NC(=O)C(C(C)CC)NC(=O)C(CCCCN)NC(=O)C(CCCCN)NC(=O)C(C)NC(=O)C(CCCCN)NC(=O)C(CC(C)C)NC1=O` (stereo not given), the growth is 2.93% (active) in test [1]; -17.4% (active) in test [2]; 12.4% in [3]; 67.3% in test [4]; 23.2% in [5]; 26.1% in test [6]. The growth in [7] was 24.4%; in test [8], 10.6%; in test [9], 53%; in test [10], 58.7%.

As for `CC1=C(C)C(=O)C(C(C)C2=C(C)C(=O)C(C)=C(C)C2=O)=C(C)C1=O`, the growth in test [1] was 56%; in test [2], 50.5%; in test [3], 99.1%; in [4] it was 44%; in test [5] it was 104%; in test [6] it was 98.1%. The growth in test [7] is 2.57% (active); in test [8], 150%; in test [9], 77.9%; in test [10] it was 91.9%.

As to `Cc1nnc(/N=C2\NC(=O)/C(=C/C=C/c3ccccc3)S2)s1`, the growth in test [1] is 34.8%; in test [2], 44.8%; in test [3], 49.5%; in test [4], 88.3%; in test [5], 48.5%; in test [6] it was 58.3%. The growth was 51.8% in [7], 38.5% in test [8], 71.7% in test [9] and 44.8% in test [10].

On to `Cc1nc(NC(=O)NC2CCCCC2)sc1C(=O)NN`, for which the growth in [1] is 131%; in [2], 112%; in test [3], 102%; in test [4], 102%; in test [5], 109%; in test [6] it was 116%. In addition, the growth in [7] was 72.2%; in test [8], 99.5%; in [9], 105%; in [10], 118%.

Take `COc1cc(-c2cc3cnccc3c3nc(N)c4ccncc4c23)cc(OC)c1OC`: the growth in test [1] was 17%; in test [2], 8.28% (active); in test [3], 41.4%; in test [4], 68.7%; in [5] it was 73.5%; in test [6], 57.5%. Further, the growth in [7] is 15%; in [8] it was 48.8%; in test [9], 10.1%; in test [10], 30.7%.

For `CCCCCCCCc1ccc(OCCOCC[N+](C)(C)CC)cc1` (tested in a mixture with another compound), the growth in test [1] was 37.7%; in [2], 8.79% (active); in test [3], 48.4%; in test [4] it was 76%; in [5] it was 20.7%; in test [6], 78.5%. The growth in test [7] is 33.8%; in [8], 20.6%; in test [9], 37.7%; in test [10], 107%.

As for `CCN(CC)C(=O)C1(C)CCCC2(C)c3cc(OC(C)=O)ccc3CCC12` (stereo not given), the growth in test [1] is 62.8%; in test [2], 58.8%; in [3], 86.4%; in test [4] it was 96.9%; in [5], 71.2%; in test [6], 94.1%. Further, the growth in test [7] is 79.9%; in test [8], 88.8%; in [9], 84.1%; in test [10] it was 85.8%.

`COc1ccc(CN2C(=O)/C(=C\C(=O)c3ccc(OCCN4CCCC4)cc3)c3ccccc32)cc1`: the growth was -14.2% (active) in test [1]; -4.7% (active) in test [2]; 86.5% in [3]; 77.6% in [4]; 60.4% in test [5]; 101% in test [6]. Moreover, the growth in [7] was 81.4%; in test [8], 49.6%; in [9] it was 84.2%; in [10] it was 85.8%.

In the case of `CC(=O)Nc1nc(C)c(C(=O)N/N=C/c2cccs2)s1`, the growth in test [1] was 81.4%; in test [2], 61.9%; in [3], 112%; in [4] it was 99%; in test [5], 112%; in [6], 87.7%. Moreover, the growth is -4.95% (active) in test [7], 121% in [8], 85.5% in test [9] and 99.2% in test [10].

As for `CCCCCc1ccnc(CC(=O)c2ccc(OC)cc2)c1`, the growth in test [1] was 91.5%; in test [2], 76.7%; in [3], 86.1%; in test [4] it was 89.7%; in [5], 76.5%; in test [6], 92.5%. For the same compound, the growth was 108% in test [7], 93.7% in [8], 107% in [9] and 108% in test [10].

In the case of `COc1cc2ncnc(-n3ncc4cc(NC(=O)Nc5ccccc5)ccc43)c2cc1OC`, the growth in [1] is 26.6%; in test [2] it was 15.6%; in test [3], 50.1%; in test [4] it was 24.7%; in test [5] it was 7.2% (active); in [6], 3.75% (active). The growth in [7] is 5.95% (active); in test [8], 36.1%; in test [9], -18.9% (active); in test [10], 39.2%.

`COc1ccc(Cn2cc3c(c2-c2ccc(O)cc2)CCc2cnoc2-3)cc1`: the growth in [1] was 11.5%; in test [2], 26.6%; in test [3], 34.9%; in test [4], 41.2%; in test [5], 48.4%; in test [6] it was 12%. Further, the growth is 19.7% in [7], -14.7% (active) in test [8], 5.28% (active) in [9] and -1.58% (active) in test [10].

On to `COc1nc(OC)nc(-c2cc(C(=O)c3ccc(Br)cc3)n3cc(C)cc(C)c23)n1`, for which the growth was 87% in test [1]; 76.4% in test [2]; 54.7% in test [3]; 102% in test [4]; 37.6% in test [5]; 53.9% in [6]. Besides, the growth in test [7] was 62.4%; in test [8], 34.5%; in test [9] it was 24.1%; in test [10], 58.7%.

On to `CCCCCCCCCCCCCCCCNC(=S)N/N=C/c1ccc(OC)cc1`, for which the growth in test [1] was 106%; in test [2], 93.2%; in test [3], 92.1%; in test [4], 105%; in [5] it was 113%; in test [6], 114%. Also, the growth in [7] is 106%; in [8] it was 110%; in test [9], 107%; in test [10], 101%.

`CCCCCCCCCCCCCCCCNC(=O)Nc1ccc(C)c(NC(=O)NCCCCCCCCCCCCCCCC)c1`: the growth in test [1] was 104%; in test [2] it was 99.2%; in [3] it was 105%; in [4] it was 109%; in [5], 108%; in [6], 105%. Besides, the growth in [7] was 107%; in test [8] it was 109%; in test [9], 95.1%; in [10] it was 112%.

As for `Cc1cc2c(-c3nc4ccccc4[nH]3)c(O)c(O)cc2c(O)c1-c1c(C)cc2c(-c3nc4ccccc4[nH]3)c(O)c(O)cc2c1O`, the growth in [1] is 6% (active); in test [2] it was 9.72% (active); in test [3] it was -6.85% (active); in [4], 26.2%; in test [5] it was 6.83% (active); in test [6], -35.6% (active). For the same compound, the growth in test [7] is 12.7%; in [8], 20.6%; in [9] it was 4.85% (active); in test [10], -12.6% (active).

With `COc1ccc(CNCCCN2C(=O)c3ccc4c5c(ccc(c35)C2=O)C(=O)N(CCCNCc2ccc(OC)c(OC)c2OC)C4=O)c(OC)c1OC`, the growth in test [1] is -55.4% (active); in test [2], -42.3% (active); in [3], -51.1% (active); in [4], -55.4% (active); in test [5], -97.3% (active); in test [6], -77.4% (active). Besides, the growth in [7] was -79.6% (active); in [8] it was -91.8% (active); in [9], -38.2% (active); in [10], -36.5% (active).
